Experimental data from PMC4336329 (PLoS ONE, 2015).
About 14,000 (4.5%) of roughly 310,000 compounds showed an effect of 50% or more. The effect is printed as a negative number. Many of the other results were omitted from the sample, so strong results are more common in it than they were.

Molecular target: human ether-à-go-go-related gene (hERG) potassium channel (human, UniProt Q12809)
Experiment: primary screen, population patch clamp on CHO cells stably expressing hERG; higher = less effect of the substance
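Note: peak tail current of the secondary pulse compared with the same well before compound.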

Sequence of human ether-à-go-go-related gene (hERG) potassium channel (Q12809 whole entry, looked up): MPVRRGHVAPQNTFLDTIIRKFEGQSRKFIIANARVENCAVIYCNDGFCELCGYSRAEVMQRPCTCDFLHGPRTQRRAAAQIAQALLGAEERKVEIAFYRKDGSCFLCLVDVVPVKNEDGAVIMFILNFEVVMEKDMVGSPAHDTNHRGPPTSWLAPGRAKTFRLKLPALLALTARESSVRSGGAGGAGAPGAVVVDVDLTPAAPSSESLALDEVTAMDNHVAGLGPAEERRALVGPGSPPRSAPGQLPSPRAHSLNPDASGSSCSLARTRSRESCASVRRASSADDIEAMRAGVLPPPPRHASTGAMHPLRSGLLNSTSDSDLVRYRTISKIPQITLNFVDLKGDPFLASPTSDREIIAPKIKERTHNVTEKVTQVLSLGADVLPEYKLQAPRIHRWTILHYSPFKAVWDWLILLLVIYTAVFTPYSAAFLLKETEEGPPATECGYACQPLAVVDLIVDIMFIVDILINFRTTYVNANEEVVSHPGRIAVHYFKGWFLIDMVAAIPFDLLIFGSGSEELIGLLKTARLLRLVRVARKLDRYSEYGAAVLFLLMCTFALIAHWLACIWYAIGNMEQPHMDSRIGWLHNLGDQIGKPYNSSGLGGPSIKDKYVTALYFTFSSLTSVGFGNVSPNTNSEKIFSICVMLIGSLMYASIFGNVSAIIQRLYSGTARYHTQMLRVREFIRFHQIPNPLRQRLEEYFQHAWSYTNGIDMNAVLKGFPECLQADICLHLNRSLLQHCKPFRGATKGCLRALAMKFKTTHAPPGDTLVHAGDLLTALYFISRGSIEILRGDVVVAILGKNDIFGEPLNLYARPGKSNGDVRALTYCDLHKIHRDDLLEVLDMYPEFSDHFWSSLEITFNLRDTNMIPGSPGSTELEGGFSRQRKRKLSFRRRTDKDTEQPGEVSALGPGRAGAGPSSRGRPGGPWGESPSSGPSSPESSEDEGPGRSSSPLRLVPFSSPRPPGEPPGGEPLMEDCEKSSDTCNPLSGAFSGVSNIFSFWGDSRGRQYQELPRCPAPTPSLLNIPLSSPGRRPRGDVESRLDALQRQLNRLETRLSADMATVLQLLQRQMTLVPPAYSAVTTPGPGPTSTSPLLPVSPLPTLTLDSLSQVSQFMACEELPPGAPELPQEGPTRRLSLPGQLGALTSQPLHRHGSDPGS

SMILES	hERG current change (%, negative = inhibition) at 10uM
O=C(Nc1ccc(Cl)cc1)N1CCCN(Cc2ccc(F)cc2)C1	-75.4%
CC(C)COc1ccc(C/C(N)=N/n2cnnc2)cc1	30.4%
CCCSc1nnc2n(C)c(=O)c3c4c(sc3n12)CCC4	-71.5%
COc1ccc(C(=O)CC(=O)C(=O)Nc2ccc(Cl)cc2)cc1	7.74%
Br.N#Cc1ccc(CSC2=NCCN2)cc1	-4.5%
CCOC(=O)C1CCN(C(=O)CSc2cc(=O)n(CC)c3ccccc23)CC1	-29.4%
COc1ccccc1C(=O)NNC(=O)c1ccc(C)cc1	9.24%
CC#CC(=O)N1CCC(CO)(CCc2ccccc2)CC1	1.33%
CC(C)CSC1=NSC2=NC(=O)/C(=C\c3cccs3)C(=N)N12	20.2%
Cc1ccccc1N1CCN(CCCN2C(=O)C3CCCCN3C2=O)CC1 (stereo not drawn)	-9.54%
Cc1ccc(S(C)(=O)=NS(=O)(=O)c2cccc3nsnc23)cc1 (stereo not drawn)	7.47%
Cn1c(=O)c2c(ncn2CC(COCc2ccccc2Cl)OCc2ccccc2Cl)n(C)c1=O (stereo not drawn)	-33.6%
CC1(C)CC(NC(=O)c2ccc(Cl)cc2Cl)CC(C)(C)N1	2.81%
COc1ccccc1C(=O)C1CCCN(Cc2cn[nH]c2C2CCCCC2)C1 (stereo not drawn)	-31.5%
O=C(CSc1nc(Nc2ccccc2)nc(N2CCOCC2)n1)NC1CCCCC1	-3.3%
CCCN1C2=NCCCN2c2ccccc21.Cl	-9.58%
CC(NC(=O)CCNC(=O)c1ccccc1Cl)c1ccc(-n2ccnc2)cc1 (stereo not drawn)	-17.8%
C/C(=N\N1CCN(Cc2ccccc2Cl)CC1)c1ccc(F)cc1	2.05%
O=C(O)C1C2C=CC(C2)C1C(=O)N1CCN(C/C=C/c2ccccc2)CC1 (stereo not drawn)	17.1%
CCc1ccccc1NC(=O)CSc1n[nH]c(C)c1[N+](=O)[O-]	-8.12%
CCN(CC)C(=O)CSC1=C(C#N)C(c2cccs2)C=C(C)N1 (stereo not drawn)	14.1%
N#CC1=C(SCc2ccccc2)NC(=O)C(C#N)C12CCCC2 (stereo not drawn)	1.97%
CC(=NCCO)c1c(O)n(C2CCCCC2)c(=O)[nH]c1=O	-5.36%

SMILES	hERG current change (%, negative = inhibition) at 10uM
O=C(NCCN1CCOCC1)c1ccccc1[N+](=O)[O-]	1.06%
COc1cccc(CN(C)C(=O)c2cccc(OC3CCN(C4CCCC4)CC3)c2)c1	-55.1%
COc1ccc(-c2noc(CN(Cc3nccn3C)C(C)C)n2)cc1	-6.99%
O=C(Nc1cccc(-c2cccc(Cl)c2)c1)C1CCN(C2CCC2)CC1	-73.7%
CCC(C(=O)Nc1ccc([N+](=O)[O-])cn1)c1ccccc1 (stereo not drawn)	-67.4%
Cc1ccc(C2Nc3ccccc3C(=O)N2Cc2ccco2)cc1 (stereo not drawn)	-32.5%
Cc1ccc(S(=O)(=O)N(C)c2nc3ccccc3[nH]c2=S)cc1	4.41%
Cc1nn(Cc2ccc([N+](=O)[O-])cc2)c(=O)n1N(C)c1ncc(C(F)(F)F)cc1Cl	-3.46%
O=C(Cn1cnc2ccccc2c1=O)N1CCN(Cc2ccc3c(c2)OCO3)CC1	-14%
CCc1nnc(NC(=O)CSC(=S)N2CCOCC2)s1	14.6%
Cc1cc(Cl)ccc1OCCCC(=O)NCCCn1ccnc1	-68.1%
CSc1ccc(/C=N/N2CCN(Cc3ccc(Cl)cc3)CC2)cc1	8.01%
Fc1ccc(NC(=S)NCCc2ccccn2)cc1	7.88%
O=C(N[C@@H]1CCC(=O)N(CC[C@H](Sc2ccc(Br)cc2)c2ccccc2)CC1)OCc1ccccc1	0.417%
COc1cccc(OCCNS(=O)(=O)c2cccc([N+](=O)[O-])c2)c1	-8.19%
CC1(C)CC(=O)C=C(Nc2ccc([N+](=O)[O-])cc2)C1	-16.6%
COC(=O)c1cc2oc3ccccc3c2n1Cc1ccccn1	-8.74%
Cc1ccc(CNS(=O)(=O)c2ccc(F)c(F)c2)n1C	15.3%
O=C(CCCCCn1c(SCC(=O)c2ccccc2)nc2ccccc2c1=O)NCc1ccco1	10.8%
Cc1c(CN(C)C)c2c(n1C)C(=O)c1ccc(Br)cc1-2.Cl	-37.3%
O=C(COc1ccc(-c2nnc(N3CCCCC3)c3ccccc23)cc1)N1CCCCC1	-32.3%
Brc1ccc(CN2CCN(c3ccccn3)CC2)s1	-5.6%
